# HP1b binding inh: inhibitors of HP1-beta chromodomain binding to methylated histone tails; P83916; AlphaScreen HP1-beta / biotin-H3K9me3 peptide binding; Potency, µM (doses to about 114 µM), for the others: top-dose activity change, negative = inhibition, usual class: inhibitors; 0.56% of 390,000 active; AID 540317; note: nearly all actives have a fitted effect of over 70% in size
# Target sequence (P83916 whole entry, looked up): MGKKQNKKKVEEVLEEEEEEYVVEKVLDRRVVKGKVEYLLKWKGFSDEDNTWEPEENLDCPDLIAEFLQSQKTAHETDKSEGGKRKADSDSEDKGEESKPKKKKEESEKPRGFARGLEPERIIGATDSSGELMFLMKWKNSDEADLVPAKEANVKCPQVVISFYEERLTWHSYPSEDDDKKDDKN
#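 Compound inhibition of the preformed complex between 50 nM HP1-beta and 50 nM biotinylated H3K9me3 peptide was read by AlphaScreen. Buffer was PBS pH 7.4 with 0.01% Tween-20. Incubations ran 30 min at room temperature, with 10 ug/mL donor/acceptor beads.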
# JMJD2A Tudor inh: blocks the human JMJD2A Tudor domain; O75164; AlphaScreen JMJD2A-Tudor / H3K4me3 peptide binding; Potency, µM (series often up to 114 µM), inactives show at the top dose activity change, negative = inhibition, actives largely listed as inhibitors; 4.4% of 390,000 active; note: % is set by controls: 0 for no effect and ±100 for the full control effect; nearly all actives have a fitted effect of over 50% in size
# L3MBTL1 inh: L3MBTL1 (human) inhibition | Q9Y468 | AlphaScreen L3MBTL1–H3K9me1 peptide binding | Potency, µM (series often up to 57.1 µM), inactives show at the top dose activity, negative = inhibition, actives largely listed as inhibitors | 0.66% of 230,000 active | AID 485360; note: % is set by controls: 0 for no effect and ±100 for the full control effect; nearly all actives have a fitted effect of over 60% in size
#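 AlphaScreen proximity signal between nickel-chelate acceptor and streptavidin donor beads (final 10 ug/mL) reports binding of 50 nM L3MBTL1 to 75 nM biotin-H3 K9me1 peptide; complex incubated with compounds 30 min at room temperature; cefsulodin titration as control.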
# PLK1 PBD block: inhibitors of human PLK1 polo-box domain binding; Plk1 PBD binding of FITC phosphopeptide, fluorescence polarization; Potency, µM, without a hit: max response, negative = inhibition, hits mostly inhibitors; 2.8% of 360,000 active; AID 720504; note: series mostly up to about 57 µM; % is set by controls: 0 for no effect and ±100 for the full control effect; nearly all actives have a fitted effect of over 65% in size
# Target sequence (P53350 whole entry, looked up, the tested form may be a part): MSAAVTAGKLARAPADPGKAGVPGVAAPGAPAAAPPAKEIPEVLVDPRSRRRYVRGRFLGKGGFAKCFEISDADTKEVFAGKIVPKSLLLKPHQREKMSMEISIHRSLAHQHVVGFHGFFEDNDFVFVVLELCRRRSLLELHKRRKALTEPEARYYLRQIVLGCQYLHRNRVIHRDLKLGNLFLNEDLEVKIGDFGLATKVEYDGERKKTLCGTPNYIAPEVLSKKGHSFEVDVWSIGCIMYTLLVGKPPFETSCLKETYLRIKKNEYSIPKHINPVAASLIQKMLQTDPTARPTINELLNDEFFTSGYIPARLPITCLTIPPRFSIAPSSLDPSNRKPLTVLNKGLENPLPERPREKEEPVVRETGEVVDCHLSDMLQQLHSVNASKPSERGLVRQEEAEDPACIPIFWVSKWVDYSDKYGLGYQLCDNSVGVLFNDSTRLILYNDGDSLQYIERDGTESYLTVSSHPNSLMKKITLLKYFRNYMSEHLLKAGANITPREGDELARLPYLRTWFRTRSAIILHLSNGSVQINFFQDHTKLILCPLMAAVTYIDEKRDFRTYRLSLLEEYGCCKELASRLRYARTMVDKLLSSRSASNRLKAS
# BAZ2B block: BAZ2B (human) inhibition; Q9UIF8; AlphaScreen BAZ2B-H3K14Ac peptide displacement; Potency, µM (doses to about 114 µM), for inactives: at the highest dose activity change, negative = inhibition, actives largely listed as inhibitors; 4.4% of 360,000 active; AID 504333; note: % is set by controls: 0 for no effect and ±100 for the full control effect; nearly all actives have a fitted effect of over 60% in size
#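 BAZ2B 50 nM plus b-H3(5-23)K14Ac 50 nM, PBS pH 7.4/0.01% Tween-20, 30 min RT; compound added (max 110 uM), 30 min RT; streptavidin donor/Ni-chelate acceptor beads 10 ug/mL final, 20 min dark; AlphaScreen read.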
# VDR inh: inhibitors of human vitamin D receptor | P11473 | VDR-SRC2-3 peptide fluorescence polarization, 2 h | Potency, µM, for the others: max response, negative = inhibition, usual class: inhibitors | AID 504847 | 0.93% of 400,000 active; note: % is set by controls: 0 for no effect and ±100 for the full control effect
#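 Two reagent solutions held at 4 deg C in the dark were dispensed, compounds pinned at 23 nl, and the mixture incubated 2 h at room temperature. Read-out: fluorescence polarization of VDR–SRC2-3 peptide binding.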
# * marks the source's active call; other numbers are inactive results; ? = inconclusive; nt = not tested or not shown; ! = repeats disagree; [ ] = another dose, or the depositor's remark. The list is not random: actives were taken first. Their share in the collection is about 6.9%. Calls come from the whole dose curve; as a rule, active = well fitted curve in the direction sought with a large enough effect; inconclusive = small, poorly fitted or top-dose-only effect, or another doubt; inactive = no such curve, though single readings can be large; an effect the other way counts as inactive or inconclusive. Potency is the fitted concentration of half-maximal effect.
SMILES,HP1b binding inh,JMJD2A Tudor inh,L3MBTL1 inh,PLK1 PBD block,BAZ2B block,VDR inh
O=C(NC(=S)Nc1cc(S(=O)(=O)N2CCOCC2)ccc1N1CCOCC1)c1ccco1,35.6%,-14.4%,-4.8%,-9.0%,-29.6%,-7.4%
CCc1ccc(NC(=O)C(=O)NCC(c2cccnc2)N2CCN(C)CC2)cc1 (stereo not drawn),17.3%,56.2µM*,nt,nt,44.7µM*,13.5%
Cc1[nH]c2ccc(C(=O)OC(C)C(=O)N(C)c3ccccc3)cc2c1C (stereo not drawn),?,?,-1.7%,-2.2%,50.1µM*,3.1%
NC(=O)C1CCN(Cc2ccc(OCc3ccccc3)cc2)CC1,?,3.55µM*,1.0%,-5.8%,56.2µM*,1.9%
CCOc1cc(/C=C2\COc3ccccc3C2=O)ccc1OCC(=O)N(C)C,-12.6%,-31.5%,nt,-10.3%,?,50.1µM*
COc1cc(/C=C/C(=O)c2ccc(O)cc2)ccc1OCC#N,-0.1%,-31.8%,-3.8%,-10.5%,-4.5%,?
CC1(C)Cc2ccccc2C(N/N=C/c2ccc(Cl)cc2)=N1,?,?,-1.9%,-11.3%,?,-2.1%
COC(=O)CNC(=O)C12CC3(C)CC(C)(CC(C)(C3)C1)C2,25.4%,14.7%,nt,0.0%,-0.9%,6.6%
O=C(CCS(=O)(=O)c1ccccc1)NC1CCCCC1,-11.1%,-6.1%,nt,-0.6%,-3.1%,0.2%
COc1cc([N+](=O)[O-])cc(/C=N/NC(=O)c2ccc(NC(=O)c3ccc(C)cc3)cc2)c1O,36.1%,0.0%[57.1 µM],-1.6%,-9.5%,11.6%,-9.5%
CCCC(=O)Nc1nnc(SCc2cc(=O)n3cccc(C)c3n2)s1,26.9%[57 µM],-6.2%,nt,nt,1.4%,22.7%
O=C(Nc1nnc(C2=COCCO2)o1)c1ccc(F)cc1,39.6%,56.2µM*,nt,1.7%,22.4µM*,8.9%
COCCNC(=O)/C(C#N)=C/c1c(N2CCN(c3ccc(OC)cc3)CC2)nc2c(C)cccn2c1=O,-12.9%,50.1µM*,nt,-5.3%,39.8µM*,-5.3%
CN(C)CCCNc1c2c(nc3ccccc13)CCC2,37.7%,-27.9%,nt,26.7µM*,-4.4%,-28.3%
Cc1cc(/C=C2\C(=N)N3N=C(c4ccco4)SC3=NC2=O)c(C)n1Cc1ccccc1,-23.3%,44.7µM*,?,26.7µM*,?,5.6%
Cc1c(/C=C2\SC(=O)N(CC(=O)Nc3ccc4c(c3)OCO4)C2=O)c2ccccc2n1C,-11.3%,-26.2%,-5.0%,-4.8%,-33.1%[57.1 µM],-7.7%
Cc1cc(O)ccc1NS(=O)(=O)c1ccc2c3c(cccc13)C(=O)N2,8.8%,-17.2%,nt,3.9%,-26.8%,-18.8%
CCC1CCCCN1Cc1ccc(OC)c(C)c1 (stereo not drawn),?,7.08µM*,nt,0.1%,56.2µM*,9.7%
COc1ccc(-c2nc3n(n2)C(=O)CC(c2ccco2)S3)cc1 (stereo not drawn),-2.2%,31.6µM*,?,-23.6%,?,14.1%
NC(=S)N/N=C/c1ncc(C(F)(F)F)cc1Cl,41.7%,?,?,-4.1%,50.1µM*,?
COc1cccc(NC(=O)CN2CCN(S(=O)(=O)c3ccc(C(C)C)cc3)CC2)c1,-2.6%,-19.9%[11.4 µM],nt,29.9µM*,5.2%,-1.5%
N#C/C(C(N)=O)=C1/SC=C(c2ccccc2)N1c1ccccc1,15.4%,-5.9%,-7.8%,-15.6%,-9.6%,-2.4%
COc1cc(C2C(C#N)=C(N)Oc3cc(C)oc(=O)c32)cc(OC)c1OC (stereo not drawn),27.0%,2.8%,6.1%,-2.4%,-1.0%,-17.8%
CNC(=S)NNc1nc(N2CCOCC2)nc(N2CCOCC2)n1,?,25.1µM*,12.3%,-8.8%,-6.8%,1.6%
O=C1C(N2CCOCC2)=C(n2nnc3ccccc32)C(=O)c2ccccc21,?,-1.5%[11.4 µM],nt,-28.3%,10µM*,-1.3%
SMILES,HP1b binding inh,JMJD2A Tudor inh,L3MBTL1 inh,PLK1 PBD block,BAZ2B block,VDR inh
Cc1cc(C)c(OCC(O)CN2CCN(C(=O)c3ccccc3)CC2)c(C)c1 (stereo not drawn),?,22.4µM*,nt,1.8%,?,-26.7%
O=C(O)c1ccc(NC(=S)NC(=O)c2ccc(-c3ccc(Br)cc3)o2)cc1,56.2µM*,15.8µM*,nt,?,39.8µM*,?
CCOc1ccccc1CNC(=O)C1CCN(C(=O)N2CC(CC)Oc3ccc(C)cc32)CC1 (stereo not drawn),18.5%,-28.9%,nt,nt,?,14.0%
CC1(C)CC(=O)C(=Cc2cn(CCC#N)nc2-c2ccc(F)cc2)C(=O)C1,48.1%,-3.0%,5.1%,3.36µM*,-3.2%,?
CCNC(=O)/C(C#N)=C/c1c(N2CCN(c3ccccc3)CC2)nc2c(C)cccn2c1=O,?,?,nt,-21.0%,-1.5%,-13.3%
O=C(NCCN1CCCC1)C(c1ccccc1)c1ccccc1,22.3%,-6.9%,-0.7%[2.29 µM],-13.5%,0.9%,-6.9%
OC[C@H](O)[C@H](O)[C@@H](O)[C@@H](O)[C@@H]1SC(c2ccccc2)=NN1c1ccccc1,7.9%,?,-25.4%,?,-28.3%,22.4µM*
O=C(O)c1ccccc1NS(=O)(=O)c1ccc(NNC(=S)Nc2ccc(OC(F)F)cc2)c([N+](=O)[O-])c1,10µM*,25.1µM*,nt,10.6µM*,7.94µM*,?
COc1ccc(NC(=O)COC(=O)C2CCN(S(=O)(=O)c3ccccc3)CC2)cc1Cl,9.1%,-19.3%,0.6%,-3.7%,9.8%,0.8%
CNC(=O)c1cc2cc(OC)ccc2oc1=O,12.5%,-12.9%,nt,-1.6%,0.7%,0.2%
COC(=O)c1c(-c2cccnc2)csc1NC(=O)c1ccc2c(c1)OCO2,9.1%,-24.3%,nt,-28.8%,-14.0%,89.1µM*
COc1ccc(OC)c(NC(=O)c2c(NCc3ccc(C)o3)sc3c2CCC(C)C3)c1 (stereo not drawn),?,31.6µM*,nt,nt,?,-10.4%
Cc1ccc(SCc2[nH]nc3c2C(c2ccc(C)o2)C(C#N)=C(N)O3)cc1 (stereo not drawn),1.2%,-23.7%,-14.0%,?,?,-27.9%
COc1ccc(Br)cc1C(=O)Nc1ccccc1N1CCN(C(=O)c2ccccc2)CC1,-3.2%,?,-2.8%,23.8µM*,-11.6%,6.0%
Cn1c(CCNC(=O)c2ccccc2Cl)n[nH]c1=S,9.1%,44.7µM*,15.0%,-9.5%,4.3%,9.9%
COc1ccccc1-c1nnc(SCCOc2ccccc2C)o1,87.3%,67.5%,nt,nt,168.9%,13.6%
COc1cccc(C(=O)Nc2c(C(=O)c3ccc(F)cc3)oc3ccccc23)c1,24.7%,1.0%,nt,nt,-11.7%,-8.4%
Cc1ccc(-n2c(CC#N)n[nH]c2=S)c(C)c1,39.3%,20µM*,nt,-2.9%,-17.7%,7.0%
CC(=O)N1c2ccc(S(=O)(=O)N3CCC(C(=O)NCc4ccc(C)cc4)CC3)cc2CC1C (stereo not drawn),32.9%,-9.9%,nt,-9.5%,3.8%,-8.0%
Cc1ccc(-n2c(N)c(C(=O)N3CCCCC3)sc2=S)cc1,15.8µM*,?,nt,23.8µM*,?,?
CCOc1ccc(-c2nonc2NC(=O)c2oc3c(C)c(C)ccc3c2C)cc1OCC,13.5%,-18.8%,nt,nt,1.1%,0.5%

# High-throughput results: PubChem BioAssay, National Center for Advancing Translational Sciences (NCATS)
